Compound activity as filed in PubChem BioAssay.
PKM2_activator: PKM2 (human) enzyme activation; P14618; actives 0.34% (n = 260,000); purified PKM2, Kinase-Glo ATP luminescence, activation; response scale: 0% is enzyme alone, no compound; Potency, µM (top dose mostly 57.5 µM), for inactives: top-dose activation, usual class: activators; also: potency is read from the fitted curve at half-maximal effect; % is scaled to controls: 0 for no effect and ±100 for the full control effect; nearly all actives have a fitted effect of over 55% in size
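Kinase-Glo luminescence reports ATP generated from ADP (0.1 mM) and PEP (0.5 mM) by purified hPK-M2 after 1 h at room temperature, pH 7.2 imidazole buffer; intermediate enzyme activity allows detecting inhibitors and activators.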
IL-2_act: activators of IL-2; IL-2 activation reporter assay, cell-based qHTS; stimulated with anti-CD3/CD4/CD28 beads; in transgenic mouse T cells; activation, % (series mostly up to about 46 µM); actives 0.065% (n = 360,000); in the data active = activation above about 50%; inconclusive = mostly about 30% to 49%; also: 0% is about no effect
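Quantitative HTS in unstimulated transgenic mouse T cells, with memory T cells as non-tolerant control and PMA/ionomycin as tolerance-bypass control. Compound pretreatment lasted 60 minutes before 18 h bead stimulation; EGFP/DsRed fluorescence read.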
Tb_PFK_inh: T. brucei PFK enzyme inhibition; actives 0.17% (n = 330,000); Potency, µM (highest dose often 57.5 µM), for the others: top-dose activity, negative = inhibition, most hits filed as inhibitors; O15648; T. brucei PFK, ADP-Glo luminescence; AID 485367;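 also: potency is read from the fitted curve at half-maximal effect; 0% = uninhibited 1x PFK enzyme wells and -100% = no-enzyme wells; nearly all actives have a fitted effect of over 60% in size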
Target sequence (O15648 whole entry, looked up): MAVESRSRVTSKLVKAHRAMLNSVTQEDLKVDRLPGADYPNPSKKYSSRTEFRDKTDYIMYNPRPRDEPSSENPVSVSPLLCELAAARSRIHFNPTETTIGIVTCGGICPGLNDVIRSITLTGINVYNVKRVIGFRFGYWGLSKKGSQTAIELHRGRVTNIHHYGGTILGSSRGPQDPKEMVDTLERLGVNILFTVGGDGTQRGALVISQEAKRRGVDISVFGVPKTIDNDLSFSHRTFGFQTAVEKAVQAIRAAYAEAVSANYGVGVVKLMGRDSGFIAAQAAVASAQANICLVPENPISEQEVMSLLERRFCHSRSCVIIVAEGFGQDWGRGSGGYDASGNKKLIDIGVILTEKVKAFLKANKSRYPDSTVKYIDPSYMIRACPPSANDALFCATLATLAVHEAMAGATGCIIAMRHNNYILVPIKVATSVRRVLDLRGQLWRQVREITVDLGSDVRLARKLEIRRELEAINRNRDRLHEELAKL
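In TEA buffer at pH 8.0 with 5 mM MgCl2, enzyme (1.25 nM) converted F6P (0.5 mM) and ATP (0.1 mM) for 45 min at room temperature. ADP product was read by luciferase luminescence.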
a7_integrin_act: integrin-mediated muscular dystrophy alleviation activation | alpha7betagal myoblasts, beta-gal FDG fluorescence, 48 h | Potency, µM (top dose mostly 38.3 µM), inactives show top-dose activation, usual class: activators | actives 0.064% (n = 350,000) | AID 624291;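 also: potency is read from the fitted curve at half-maximal effect; 100% = response of the positive control SU9516; nearly all actives have a fitted effect of over 60% in size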
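alpha7betagal+/- myoblasts (passage 13, 250/well) treated 48 h at 37C with compounds at 1:260 dilution of DMSO stock. Lysed, then beta-galactosidase activity read as FDG fluorescence (ex 480/em 540) after 30 min, with pre-read for autofluorescence.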
A-T_KAP1_phos: potential ataxia-telangiectasia treatment; F2112 A-T fibroblasts, KAP-1 phosphorylation AlphaLISA; neocarzinostatin DNA damage 30 min before lysis; Potency, µM (titrated, usually from 57.5 µM), for inactives: top-dose activation, usual class: activators; actives 0.19% (n = 320,000); AID 485349; also: potency is read from the fitted curve at half-maximal effect; % of control where 0% means no effect; nearly all actives have a fitted effect of over 45% in size
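hTERT-immortalized A-T patient fibroblasts (F2112), 500 cells/well in OPTI-MEM, 1% FBS, got compounds for 60 min, then NCS for 30 min at 37C. Lysates were then assayed for phospho-KAP-1 by AlphaLISA (anti-pKAP1 donor, anti-KAP1 acceptor beads), 6 hr at 25C.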
TCR_act: activates T cell receptor signaling. primary human leukocytes, anti-CD3, IL-2 HTRF, 48 h. Potency, µM (titrated, usually from 9.22 µM), inactives show at the highest dose activation of IL-2 secretion, usual class: activators. 330,000 tested, under 10 active. AID 504894; also: % of control where 0% means no effect
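IL-2 produced over 48 hr by a-CD3 bead-stimulated primary human leukocytes exposed to compounds was detected with a homogeneous time-resolved FRET immunoassay, 665nm acceptor signal after 320nm excitation.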
HeLa_tox: HeLa cytotoxicity, CellTiter-Glo readout; shares compounds with PKM2_activator; AID 1898; HeLa viability, CellTiter-Glo ATP luminescence, 24 h; 230 tested, under 10 active; activity change, negative = cytotoxicity, % at 57.5 µM; also: % of control where 0% means no effect
Numbers without * were called inactive; ? = inconclusive; · = not tested or not shown; [ ] = another dose, or the depositor's remark. Hits are enriched below; roughly 0.69% of the tested compounds scored in any of these assays. Unless noted, calls follow the shape of the dose curve; as a rule, active = well fitted curve in the direction sought with a large enough effect; inconclusive = small, poorly fitted or top-dose-only effect, or another doubt; inactive = no such curve, though single readings can be large; an effect the other way counts as inactive or inconclusive.

SMILES PKM2_activator IL-2_act Tb_PFK_inh a7_integrin_act A-T_KAP1_phos TCR_act HeLa_tox
CCOC(=O)c1cnc2ccc(C)cc2c1Sc1ccccc1 1% -4 2% -36% 14% 8% ·
CC(C)c1nc(SCC(=O)Nc2ccc([N+](=O)[O-])cc2Br)n[nH]1 ? -3 -11% -8% 1% -4% ·
CCNc1nc(Oc2ccc(OC)cc2)cc(C(F)(F)F)n1 2% -2 -4% 0% 1% 4% ·
CCCc1nc2ccc(Cl)cn2c1Cc1ccccc1 · -1 · · · · ·
COC(=O)C1=C(C(=O)OC)[C@@H]2N(C)c3ccc(OC)cc3[C@@]23C[C@@H](C(=O)OC)N(S(=O)(=O)c2cccs2)C3=N1 -14%[11.5_µM] · · · · · ·
CNS(=O)(=O)c1ccc2c3c(cccc13)C(=O)N2C 25% 0 -1% 1% 2% -6% ·
Cc1nc2ccc(S(=O)(=O)N3CCN(S(=O)(=O)c4c(F)cccc4F)CC3)cc2s1 · · · · · · -1
COc1cc2c(C(=O)NCc3ccc(C)o3)cn(CC(C)C)c(=O)c2cc1OC 14µM* 0 -13% -25% 3% 1% 2
COC(=O)[C@H](Cc1ccccc1)NC(=O)[C@H]1C[C@@H]1[C@H](NC(=O)OCc1ccccc1)c1ccccc1 14% · · · · · ·
COC(=O)[C@@]1(Cc2ccc(F)cc2)[C@H]2c3cc(C(=O)N(C)C)n(Cc4ccccc4)c3C[C@H]2CN1C(=O)c1ccccc1 1% 0 -3% 7% -2% -3% ·
CCN1/C(=C/c2ccc3cc(C)ccc3[n+]2CC)Sc2cc(C)ccc21 -13% 15 -1% -65% 0% 12% ·
O=C(c1ccc(Br)cc1)N1CCN(Cc2ccccc2)CC1 1% -1 0% 12% 11% · ·
CCOc1cccc2cc(-c3nc4ccc(C(=O)O)cc4[nH]3)c(=O)oc12 · · -13% · 9% · ·
COc1ccc(-c2cn3cccnc3n2)cc1NC(=O)Nc1cc(C)ccc1C · · -24% · 6% · ·
Cn1c2cc(C=O)sc2c2cnn(Cc3ccccc3F)c(=O)c21 · · · · · · -11
CSc1ncccc1C(=O)Nc1ccc(S(=O)(=O)NC2=NCCCCC2)cc1 2% 0 2% 26% -6% 10% ·
CN1C(C(=O)Nc2ccc(OC(F)(F)F)cc2)=CC(c2ccc3c(c2)OCO3)=NS1(=O)=O · 0 -1% -11% 4% -3% ·
O=C(c1ccc2c(c1)OCCO2)N1CCN(S(=O)(=O)c2c(F)cccc2F)CC1 · 1 4% · 6% 5% ?
Nc1nc2ccc(S(=O)(=O)c3ccc4nc(N)sc4c3)cc2s1 14µM* 0 2% -6% 1% 4% 0
Cc1ccc(-n2cc(S(=O)(=O)c3ccc(C)cc3)[nH]c2=O)cc1 7.1µM* -2 0% 19% -7% -8% 4
CN1CCN(Cc2c(O)ccc3cc(-c4ccccn4)c(=O)oc23)CC1 1% 0 -5% 3% 8% -2% ·
COc1ccccc1NC(=O)CSc1nn2c(=O)c(C)nnc2s1 -2% 1 0% -13% 6% 3% ·
CSc1cc2c(s1)c1cnn(Cc3ccccc3F)c(=O)c1n2C · · · · · · 6
COc1cc(O)c(CC=C(C)C)c(O)c1C(=O)CCc1ccc(O)cc1 1% 0 1% -34% 0% -2% ·
CCOc1cc(-c2c(C#N)c(N)nc3c2CCc2ccccc2-3)ccc1O 8% 1 7% 9% 0% -8%[46.1_µM] ·
N#Cc1ccc(C[C@H](C(=O)O)N2C(=O)c3ccc(C(=O)O)cc3C2=O)cc1 · · 0% · 4% · ·
O=C(CN1C(=O)N/C(=C\c2cccn2-c2cccc(C(=O)O)c2)C1=O)Nc1ccccc1F · · · · · · -4
C[C@H]1Cc2c(-c3ccccc3)nc3c(c2CO1)CN(C(=O)C1CCCCC1)CC3 3%[11.5_µM] · · · · · ·
C=CCn1c(C)cc(C2=NNC(=Nc3ccc(C)cc3)SC2)c1C · 0 -9% -38% -3% 1% ·
O=S(=O)(c1ccc2c(c1)OCCO2)N1CCN(S(=O)(=O)c2c(F)cccc2F)CC1 · · · · · · ?
